Bioassay records as filed in PubChem BioAssay.
Only some compounds are listed: those with a hit (about 2.4% of all), similar ones and a draw of the others.
Pol beta inh = blocks human DNA polymerase beta activity; P06746; Pol beta primer extension/strand displacement, fluorescence kinetic; Potency, µM (series often up to 114 µM), for the others: at the top dose activity change, negative = inhibition, actives largely listed as inhibitors; actives 1.3% (n = 340,000); also: % is scaled to controls: 0 for no effect and ±100 for the full control effect
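Pol beta (10 nM) was preincubated with compound for 15 min at room temperature. The reaction was then started with 50 nM substrate and read immediately and after a further 10 min at room temperature.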
Pol kappa inh = blocks human DNA polymerase kappa activity; Q9UBT6; purified Pol kappa, fluorescent DNA synthesis assay, 10 min; Potency, µM (titrated, usually from 107 µM), inactives show top-dose activity, negative = inhibition, usual class: inhibitors; actives 0.53% (n = 400,000); AID 588579; also: % is scaled to controls: 0 for no effect and ±100 for the full control effect
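Readout: fluorescence, taken kinetically at 0 and 10 min. Conditions: 10 nM Pol kappa, 15 min RT compound preincubation, 50 nM substrate final. Controls: enzyme-free buffer wells.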
Pol iota inh = inhibitors of human DNA polymerase iota; Q9UNA4; AID 588590; Pol iota fluorescent replication assay, 10 min; Potency, µM (top dose mostly 115 µM), for the others: top-dose activity, negative = inhibition, most hits filed as inhibitors; actives 1% (n = 390,000)
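Pol iota at 10 nM preincubated 15 min with compounds at room temperature; reaction started with fluorescent substrate, 50 nM final. Fluorescence read kinetically at 0 and 10 min; buffer-only wells as negative control.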
Pol eta inh = blocks human DNA polymerase eta activity; Q9Y253; recombinant Pol eta, fluorescent DNA replication assay; Potency, µM (titrated, usually from 114 µM), for the others: top-dose activity change, negative = inhibition, actives largely listed as inhibitors; actives 1.2% (n = 390,000); AID 588591; also: % is scaled to controls: 0 for no effect and ±100 for the full control effect
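Pol eta (10 nM) was preincubated with compounds for 15 min at room temperature, after which fluorescent replication substrate (50 nM final) was added to start the reaction. Fluorescence was read kinetically at 0 and 10 min.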
FEN1 inhibitor = human FEN1 inhibition; actives 0.35% (n = 390,000); Recombinant FEN1 flap cleavage, fluorescence, 15 min; Potency, µM (series often up to 114 µM), without a hit: top-dose activity change, negative = inhibition, usual class: inhibitors; AID 588795; P39748; also: % is scaled to controls: 0 for no effect and ±100 for the full control effect; nearly all actives have a fitted effect of over 65% in size
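Steps: FEN1 (10 nM) dispensed; compound added by pin tool; 15 min at room temperature; substrate added to 50 nM final; reads at 0 min and 15 min; data normalized and fitted (four-parameter Hill).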
WRN helicase inh = inhibitors of human WRN helicase. WRN helicase unwinding, fluorescent forked duplex, kinetic. AID 651768. actives 0.46% (n = 360,000). Q14191. Potency, µM (doses to about 114 µM), without a hit: top-dose activity change, negative = inhibition, hits mostly inhibitors; also: % is scaled to controls: 0 for no effect and ±100 for the full control effect; nearly all actives have a fitted effect of over 55% in size
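Primary qHTS, 1536-well format. 20 nM WRN + compound, 15 min RT; start with 100 nM forked fluorophore/quencher duplex, 2 mM ATP (final); kinetic read ex 525/em 598 nm.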
An asterisk follows results filed as active; ? = inconclusive; · = no result given; [ ] = remark or other dose. Calls follow the shape of the dose curve; as a rule, active = well fitted curve in the direction sought with a large enough effect; inconclusive = small, poorly fitted or top-dose-only effect, or another doubt; inactive = no such curve, though single readings can be large; an effect the other way counts as inactive or inconclusive. Potency is read from the fitted curve at half-maximal effect.

SMILES	Pol beta inh	Pol kappa inh	Pol iota inh	Pol eta inh	FEN1 inhibitor	WRN helicase inh
O=C(Nc1ccc(S(=O)(=O)Nc2ncccn2)cc1)C1=COCCO1	·	-25.0%	50.1µM*	?	-3.1%	-32.5%
O=C(NCc1ccco1)c1ccc(S(=O)(=O)N2CCOCC2)cc1	35.5µM*	?	15.8µM*	?	-1.4%	-9.9%[57.1 µM]
Cc1ccc(NC(=O)COc2ccc(/C=C3/SC(=Nc4ccccc4)N(Cc4cccnc4)C3=O)cc2)cc1	28.9%	-1.4%	16.5%	-16.5%	8.3%	7.0%
COc1ccccc1-c1noc2ncnc(Nc3cccc(C)c3)c12	5.5%	-6.7%	2.1%	-3.9%	-9.5%	-7.5%
O=C1COc2ccc(C(=O)COC(=O)c3ccc(S(=O)(=O)C(F)F)cc3)cc2N1	·	-9.2%	34.2%	-9.0%	11.0%	-3.8%
CCn1cc(C(=O)NN)c(=O)c2cc(F)c(N3CCOCC3)cc21	45.5%	-15.6%	?	?	?	89.1µM*
O=C(CSc1nc(-c2ccccc2)nc2ccccc12)Nc1cccc(C(=O)O)c1	-0.1%	0.6%	?	35.5µM*	-13.9%	-14.1%[11.6 µM]
CN(CC(=O)Nc1ccc(F)cc1)C(=O)COC(=O)Cc1cccs1	·	-10.3%	13.2%	-2.3%	2.4%	4.8%
CC(=O)Nc1ccc(S(=O)(=O)Nc2ncccn2)cc1	0.4%	7.5%	17.9%	-5.7%	-15.9%	2.4%
CN(C[C@H](Cc1ccccc1)N(C[C@H](CC1CCCCC1)N(CCc1ccccc1)N=O)N=O)N=O	10.9%	?	89.1µM*	-12.2%	4.3%	-8.9%
Cc1cccc(N2CCn3c2nc2c3c(=O)n(CCc3ccccc3)c(=O)n2C)c1	39.8µM*	-15.8%	19.2%	-22.7%	-1.7%	·
CCN(CC)S(=O)(=O)c1cccc(C(=O)N[C@@H](C)c2nc3ccccc3[nH]2)c1	-1.9%	·	·	·	·	·
COC(=O)c1cc(C(=O)c2cc(F)ccc2O)cn2c(=O)c3c(C)c(C)sc3nc12	31.6µM*	-21.5%	?	-14.7%	-15.8%	-15.9%
CCCCc1cc(=O)oc2cc(OC(C)C(=O)NCCN3CCOCC3)ccc12 (centres undefined)	·	·	·	-5.6%	·	2.6%
COc1cccc(C2=NN(C(=O)c3ccco3)C(c3ccco3)C2)c1 (centres undefined)	0.1%	-9.5%	19.9%	-12.9%	-15.0%	-10.3%
O=C(CSc1nc2ccsc2c(=O)n1CC1CCC(C(=O)O)CC1)c1ccc(F)cc1 (centres undefined)	4.9%	0.9%	-20.8%	?	-17.1%	-9.7%
Cc1ccc(C)c(N(CC(=O)NCCSCc2ccco2)S(C)(=O)=O)c1	28.2µM*	79.4µM*	?	22.4µM*	-12.8%	-35.4%
N#C/C(=C\c1ccc(O)c(O)c1)C(=O)N1CCc2ccccc21	·	0.0%	?	39.8µM*	?	17.8µM*
CCOC(=O)c1noc2nc(C)n(CC(=O)Nc3ccc(OC)c(Cl)c3)c(=O)c12	20µM*	3.8%[60.1 µM]	10.0%	-9.3%	0.2%	·
COc1cc2c(cc1OC)-c1c(OC)c(OC)cc3ccnc(c13)C2=O	?	?	23.9%	?	7.94µM*	-4.0%
Fc1ccc(-c2nc3c4c(-c5ccccc5)c(-c5ccccc5)oc4ncn3n2)cc1	13.9%	-4.4%	?	-11.6%	22.5%	·
COc1ccc(NS(=O)(=O)c2cccc(C(=O)NN=Cc3ccc(OC)cc3OC)c2)cc1	·	-16.4%	5.0%	-26.9%	-2.6%	-17.1%
CC(=O)N1CCc2cc(S(=O)(=O)NC(C(=O)NC3CCCc4ccccc43)C(C)C)ccc21 (centres undefined)	31.6µM*	-10.8%	-14.5%	-8.5%	7.4%	-14.7%
Cc1ccc(-c2nc3ccc(C(=O)O)cc3nc2-c2ccc(C)cc2)cc1	13.7%	-17.6%	5.0%	-0.2%	-5.3%	-1.9%
Cn1c2ccccc2n2c(=O)cc(-c3ccccc3)c(C#N)c12	44.7µM*	-7.2%	96.7%	-0.6%	0.6%	?
SMILES	Pol beta inh	Pol kappa inh	Pol iota inh	Pol eta inh	FEN1 inhibitor	WRN helicase inh
COc1ccc(-c2csc(NC(=O)CSc3nc4ccccc4c(=O)[nH]3)n2)cc1	-29.1%	?	35.5µM*	?	-18.2%	-10.4%[11.6 µM]
Cc1ccc(-c2nn(-c3ccccc3)cc2C=C2SC(=S)N(CCS(=O)(=O)O)C2=O)cc1	·	·	·	·	·	20µM*
COc1cc(/C=C2/C(=N)N3C(=NC2=O)SN=C3S(=O)(=O)C(C)C)ccc1OC(=O)c1ccco1	0.5%	-13.6%	?	79.4µM*	-1.1%	-20.5%
COc1ccc(CCNC(=O)c2cc([C@@H](NC(=O)OC(C)(C)C)C(C)C)sc2N)cc1OC	·	·	·	·	·	3.5%
CC(C)(C)c1cc[n+](C2=C([O-])c3ccccc3C(=O)/C2=N\S(=O)(=O)c2cccs2)cc1	-112.5%	-15.9%	?	-2.3%	6.3%	?
COc1cc(-c2cc(NC=O)c3ncc(-c4ccc(F)cc4)n3c2)cc(OC)c1OC	·	·	·	·	·	56.2µM*
CCNC(=O)c1ccccc1NC(=O)c1cccc(S(=O)(=O)N2CCOCC2)c1	37.2%	-6.7%	-1.2%	-16.4%	-5.6%	0.5%
O=C(Nc1ccc2oc(-c3cc(Br)ccc3Cl)nc2c1)c1cc2ccccc2o1	2.82µM*	-2.7%	53.0%	?	-7.4%	·
COc1ccc(C(=O)CC(Nc2ccc([N+](=O)[O-])cc2)c2ccc(OC)cc2)cc1 (centres undefined)	-0.5%	-7.3%	-2.4%	-5.3%	-20.8%	-11.2%
Cc1ccc(C)c(NC(=O)CN(CCc2ccccc2)S(=O)(=O)c2ccccc2)c1	18.5%	-15.6%	79.4µM*	-11.1%	89.1µM*	·
O=C(COC(=O)c1ccc([N+](=O)[O-])s1)NCCc1ccccc1	·	?	56.2µM*	?	?	28.1%
O/N=C/c1cc(Br)ccc1OCc1ccccc1F	·	-2.0%	4.6%	-6.5%	?	-4.5%
O=C(O)c1ccccc1O	14.8%	-0.5%	2.8%	-15.6%	6.5%	·
CCOC(=O)c1ccccc1NS(=O)(=O)c1ccccc1F	19.3%	-20.3%	79.4µM*	-14.0%	-12.8%	-12.0%[57.1 µM]
COc1cc(/C=N/Nc2nncn2N)ccc1OCc1c(C)no[n+]1[O-]	3.6%	-29.2%	7.08µM*	-7.2%	-9.9%	-2.4%[11.6 µM]
Cc1[nH]n(-c2ccccc2)c(=O)c1C=Nc1ccc(S(=O)(=O)N=C(N)N)cc1	20.8%	5.7%	50.1µM*	?	6.2%	-5.8%[11.6 µM]
CC(=O)N1c2ccc(S(=O)(=O)NCC3CCC(C(=O)NC4CCC(C)CC4)CC3)cc2CC1C (centres undefined)	1.8%	-2.7%	8.7%	-2.1%	4.3%	3.1%
N[C@@H](C(=O)O)c1ccc(O)c(C(=O)O)c1	·	1.1%	?	·	50.1µM*	·
